Measurements as given in PubChem BioAssay AID360 (National Center for Advancing Translational Sciences (NCATS), 2006).
About 550 (1.1%) of roughly 48,000 compounds were called active. Inconclusive results (about 4%) are left out. Shown is part of a subset that was picked to be rich in actives. Unmarked numbers belong to inactive results. Rule as the data show it: active = potency below about 15 µM; inconclusive = mostly about 16 µM to 33 µM; inactive = weaker than that.

molecular target: Lysosomal acid glucosylceramidase (Homo sapiens) (UniProt P04062); test: Glucocerebrosidase; conditions: purified enzyme, resorufin glucoside fluorescence (screen aimed at inhibitors), 20 min;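 also: the screen sought inhibitors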
Summary of the method: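 Normal human glucocerebrosidase (0.2 nM final) was assayed with resorufin β-D-glucopyranoside (30 uM final) in 50mM citric acid/KH2PO4, 10mM sodium taurocholate, 0.01% tween-20, pH 5.9. Compounds were titrated; fluorescence (Ex 548, Em 600) read after 20 min at RT.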
Potency is read from the fitted curve at half-maximal effect.

Chain of Lysosomal acid glucosylceramidase (Homo sapiens) (P04062 whole entry, looked up): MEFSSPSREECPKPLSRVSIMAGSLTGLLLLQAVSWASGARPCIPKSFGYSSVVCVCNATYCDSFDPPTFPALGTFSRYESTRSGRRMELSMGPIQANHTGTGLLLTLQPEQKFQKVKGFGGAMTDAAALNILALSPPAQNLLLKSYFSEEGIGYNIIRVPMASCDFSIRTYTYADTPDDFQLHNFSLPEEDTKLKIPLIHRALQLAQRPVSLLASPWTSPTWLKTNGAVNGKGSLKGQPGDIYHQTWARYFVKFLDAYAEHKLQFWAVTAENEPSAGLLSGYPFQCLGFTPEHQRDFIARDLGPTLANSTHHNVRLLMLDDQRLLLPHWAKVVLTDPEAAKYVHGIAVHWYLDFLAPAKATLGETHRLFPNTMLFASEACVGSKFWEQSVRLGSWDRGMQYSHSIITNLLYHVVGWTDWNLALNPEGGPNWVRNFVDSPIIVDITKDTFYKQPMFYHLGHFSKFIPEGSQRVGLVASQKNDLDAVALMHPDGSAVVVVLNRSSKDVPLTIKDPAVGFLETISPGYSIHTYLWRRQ

SMILES	Potency
CCCC(=O)Nc1ccc(C(=O)NCCCn2ccnc2)cc1	6.73 µM (active)
O=S(=O)(NCc1ccccn1)c1ccc(Br)s1	> 76.9 µM
CC(C)C(c1nnnn1C1CCCC1)N1CCN(c2ccccc2F)CC1 (stereo not drawn)	45 µM
COc1ccc(-c2nc(-c3ccccc3)no2)c(OC)c1	> 76.9 µM
COC(=O)C(CC(=O)Nc1cc(C)ccc1C)Nc1ccccc1OC (stereo not drawn)	> 76.9 µM
Cc1cc(Cl)c(S(=O)(=O)NCCC(=O)O)cc1OCC(N)=O	> 76.9 µM
COc1cccc2cc(C(C)N(CCCN3CCOCC3)C(=O)Nc3ccc(Cl)cc3)oc12 (stereo not drawn)	9.17 µM (active)
Cc1occc1C(=O)Nc1cccc(Cn2cccn2)c1	> 76.9 µM
C/C(O)=C\c1nc(=O)c2c(C)cc(C)nc2n1-c1ccccc1	> 76.9 µM
O=C(Cn1c(-c2ccccn2)nc2ccccc21)NCCN1CCOCC1	> 76.9 µM
CC1(C)CC(=O)C2=C(C1)NCN(CCCN1CCOCC1)C2	> 76.9 µM
Cc1noc(C)c1C(=O)NC(C)c1ccc2c(c1)OCO2 (stereo not drawn)	> 76.9 µM
CC(=O)N1CCC(C(=O)Nc2nc(-c3ccccc3)ns2)CC1	7.19 µM (active)
COc1ccc(S(=O)(=O)N2CCCC2)c(C)c1C	> 76.9 µM
CC1(C)CC(CCC(=O)Nc2ccccc2Cl)C(=O)O1 (stereo not drawn)	> 76.9 µM
Cc1nc(SCC(=O)Nc2cc(C)on2)c2c3c(sc2n1)CCCC3	15.3 µM (active)
O=C(COc1ccc(F)cc1)N(CC1=CCS(=O)(=O)C1)c1ccccc1	> 76.9 µM
CC(C)(C)c1nc(NCC2CCCO2)c2nnn(Cc3ccccc3)c2n1 (stereo not drawn)	> 76.9 µM
CCC(c1nnnn1Cc1ccccc1)N(Cc1cc2cc(OC)ccc2[nH]c1=O)CC1CCCO1 (stereo not drawn)	> 76.9 µM
O=C(O)CCC(=O)N(Cc1ccco1)c1nc(-c2ccccc2)cs1	> 76.9 µM
COc1ccc(-c2ccc(-c3noc(-c4ccncc4)n3)c(OC)n2)cc1	> 76.9 µM
O=c1ccc2cc(S(=O)(=O)N3CCN(c4ccccc4)CC3)ccc2o1	> 76.9 µM
O=C(NCc1ccc(Cl)cc1)c1cc2c(nc3sccn32)s1	8.26 µM (active)
Cc1nc2nc(COc3ccccc3)[nH]n2c(=O)c1C	> 76.9 µM

SMILES	Potency
Cc1ccc(S(=O)(=O)N2CCN(C(=O)CCC(=O)NC3CCCc4ccccc43)CC2)cc1 (stereo not drawn)	> 76.9 µM
Cc1ccc(F)cc1NC(=O)c1ccc2c(c1)OCO2	> 76.9 µM
CCc1ccccc1N(CC(=O)N1CCN(c2ccccc2F)CC1)S(C)(=O)=O	> 76.9 µM
CCc1nnc(NC(=O)c2ccc(S(=O)(=O)NC3CCCCC3)cc2)s1	9.65 µM (active)
O=C(CN1CCN(c2nc(-c3ccccc3)cs2)CC1)NCc1ccc2c(c1)OCO2	> 76.9 µM
O=C(Nc1ccon1)c1cccc(Cl)c1	> 76.9 µM
CCOc1ccc(NC(=O)N2CC=C(n3c(=O)[nH]c4ccccc43)CC2)cc1	> 76.9 µM
CC(Oc1ccc(Cl)cc1)C(=O)Nc1ncccn1 (stereo not drawn)	> 76.9 µM
O=C(O)C1CC(=O)N(Cc2cccnc2)C1 (stereo not drawn)	> 76.9 µM
Cn1c(SCC(=O)Nc2cccc(NC(=O)c3cccs3)c2)nnc1-c1ccncc1	> 76.9 µM
CCCCC(=O)Nc1ccc2c(c1)OCCO2	> 76.9 µM
O=C(NC1CCCCC1)c1ccc2c(=O)n(CC3CCCO3)c(=O)[nH]c2c1 (stereo not drawn)	6.37 µM (active)
O=C(Nc1cccc(NC(=O)N2CCN(c3ccccc3)CC2)c1)N1CCN(c2ccccc2)CC1	> 76.9 µM
Cc1cc(-n2nc(C)cc2C)n2ncc(-c3ccccc3)c2n1	> 76.9 µM
COC(=O)c1ccc(C2C3=C(Nc4nnnn42)c2ccccc2OC3)cc1 (stereo not drawn)	8.19 µM (active)
O=C(OCC(O)C(O)COC(=O)c1ccccc1)c1ccccc1 (stereo not drawn)	> 76.9 µM
CCCc1nnc(NC(=O)CN2C(=O)c3ccccc3S2(=O)=O)s1	> 76.9 µM
COc1ccccc1OCCC(=O)OCC(=O)NC(=O)NC(C)(C)C	> 76.9 µM
COc1ccc2nc(NC3=NCN(CC4CCCO4)CN3)nc(C)c2c1 (stereo not drawn)	> 76.9 µM
O=C(C1=C(O)C(=O)N(Cc2ccccc2)C1c1cccnc1)c1ccco1 (stereo not drawn)	> 76.9 µM
CCC(=O)N(Cc1cc2cc(OC)ccc2[nH]c1=O)c1ccccc1C	> 76.9 µM
CCOc1ccc(NC(=O)N2CCN(CC)CC2)cc1	11.1 µM (active)
Fc1ccc(-c2nnc3sc(-c4ccc5c(c4)OCO5)nn23)cc1	> 76.9 µM
COc1ccc(N2CCN(Cc3cc(=O)oc4ccc5ccccc5c34)CC2)cc1	5.96 µM (active)

SMILES	Potency
Cc1ccccc1-c1nnn(CC(=O)c2ccc(S(=O)(=O)N3CCCC3)cc2)n1	> 76.9 µM
CC(C)N(C(=O)Cn1c(SCC(=O)N2CCN(c3ccccc3)CC2)nc2ccccc21)C(C)C	> 76.9 µM
COc1ccc(OC)c(NC(=O)CSc2nc3cccnc3n2C)c1	> 76.9 µM
Cc1nc2c(-c3ccccc3)c(C)[nH]n2c(=O)c1Cl	5.44 µM (active)
CCN1C(=O)/C(=C\N2CCN(c3cccc(Cl)c3)CC2)SC1=S	7.83 µM (active)
COc1ccc(C2C3=C(CC(C)(C)CC3=O)Oc3ncn4nc(-c5cccnc5)nc4c32)cc1OC (stereo not drawn)	> 76.9 µM
CCOC(=O)c1c(C)[nH]c(C)c1C(=O)CSc1nc(N)cc(N)n1	> 76.9 µM
COc1ccc(-n2nnnc2SCC(=O)c2ccc(OC)c(OC)c2)cc1	> 76.9 µM
CCn1nnc(NC(=O)c2cc(Cl)c(OC)c(Cl)c2)n1	> 76.9 µM
CCn1c2c(c3ccc(OC)cc31)CCCC2=O	> 76.9 µM
CC(C)NS(=O)(=O)c1ccc(CCC(=O)N2CCOCC2)cc1	> 76.9 µM
CC(C)c1nc2oc3c(N4CCN(C)CC4)ncnc3c2c2c1CCC2	8.51 µM (active)
O=C(C1CCC(C(=O)N2CCCC2)CC1)N1CCCC1 (stereo not drawn)	> 76.9 µM
CC(C)[C@H](NC(=O)Nc1ccc(S(N)(=O)=O)cc1)C(=O)O	> 76.9 µM
Cc1ccc(OCC(=O)Nc2ccc(-c3nc4ncccc4o3)cc2)cc1	> 76.9 µM
COCCCn1c(CCC(=O)O)ccc1-c1ccc(F)cc1	> 76.9 µM
CCOc1cc(N2CCOCC2)c(OCC)cc1NC(=O)COc1cccc2cccnc12	> 76.9 µM
COc1ccc(-n2c(C)nc3c(cnn3-c3ccccc3)c2=O)cc1	> 76.9 µM
Cc1ccc(S(=O)(=O)N2CCC(C(=O)N[C@@H](C)C(=O)NCc3ccccc3)CC2)cc1	> 76.9 µM
CC1(C)Oc2ccc(C(=O)N3CCOCC3)cc2N(CC(=O)Nc2ccccc2)C1=O	> 76.9 µM
CN1CCN(c2nc3c(c(=O)[nH]c(=O)n3C)n2Cc2cccc3ccccc23)CC1	> 76.9 µM
Cc1ccc(C(=O)CSc2nnc(Cn3nnc4ccccc43)n2C)cc1	> 76.9 µM
COc1ccc(N2CCN(C(=O)CSc3nnc4ncccn34)CC2)cc1	> 76.9 µM
O=C(O)CCC(=O)N(Cc1cccs1)Cc1cccs1	> 76.9 µM

SMILES	Potency
Cc1cccc(NC(=O)COc2ccccc2C)n1	> 76.9 µM
O=C(CS(=O)(=O)Cc1ccccc1)NCC1CCCO1 (stereo not drawn)	> 76.9 µM
CS(=O)(=O)N(CC(=O)N1CCN(c2cccc(Cl)c2)CC1)c1ccccc1	> 76.9 µM
CC(C)(C)NC(=O)Cn1nnc(-c2ccccc2Cl)n1	15.2 µM (active)
CCCCC(=O)Nc1ccc(C(=O)NCCCn2ccnc2)cc1	5.11 µM (active)
CCOC(=O)C1CCN(C(=O)Cn2cc(C#N)c3ccccc32)CC1	> 76.9 µM
COc1ccc(S(=O)(=O)N2CCN(c3ncnc4c(-c5ccccc5)nsc34)CC2)cc1	> 76.9 µM
CN(C(=O)COc1ccccc1)c1nnc(-c2ccncc2)s1	> 76.9 µM
O=C(O)c1ccc(-n2cccc2)cc1O	> 76.9 µM
Cc1ccccc1OCC(=O)Nc1ccc(N2CCN(C(=O)C(C)C)CC2)c(Cl)c1	2.17 µM (active)
COc1ccc(-c2nnc(SCC(=O)c3ccco3)n2-c2ccccc2)cc1	> 76.9 µM
Cn1c(CN2CCOCC2)nc2cc(NC(=O)c3ccc(Cl)cc3)ccc21	52.2 µM
CCN(CC)CCN1C(=O)C(=O)/C(=C(/O)c2ccc(OC)c(OC)c2)C1c1ccccn1 (stereo not drawn)	> 76.9 µM
COC(=O)Cc1c(C)c2ccc(OCC(=O)NCc3ccc4c(c3)OCO4)cc2oc1=O	> 76.9 µM
O=c1c2cc3c(=O)n(CC4CCCO4)c(=O)c3cc2c(=O)n1CC1CCCO1 (stereo not drawn)	> 76.9 µM
CCCCN(C)C(=O)C1CCN(Cc2ccccn2)CC1	> 76.9 µM
CC1(C)CC(=O)C=C(NCCCN2CCCC2=O)C1	> 76.9 µM
COc1ccc(C2N=C(N)N=C(N)N2c2ccccc2)cc1OC (stereo not drawn)	> 76.9 µM
O=C(c1ccccc1-c1ccccc1)N1CCOCC1	> 76.9 µM
Cc1ccc(C)c(NS(=O)(=O)c2cc(Br)cnc2N)c1	15.2 µM (active)
CCN(CC)C(=O)CCC(=O)Nc1ccc(C(=O)OC)cc1	> 76.9 µM
